# Compound activity deposited in PubChem by National Center for Advancing Translational Sciences (NCATS).
# Only some compounds are listed: those with a hit (about 1.4% of all), similar ones and a draw of the others.
# p53 reactivation: re-activators of mutant p53; H1299 p53-A138V BP100-luciferase reporter, luminescence, 24 h; Potency, µM (series often up to 92.2 µM), hits mostly activators; 320,000 tested, 0.063% active; also: nearly all actives have a fitted effect of over 45% in size
#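 H1299 (p53-null), stable ts p53-A138V + BP100-Luc; 1000 cells/well, Opti-MEM/10% FBS; cpd 4 pt, 1:5; 24 h, 37 deg C, 5% CO2; detection reagent 10 min RT; luminescence.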
# CCT chaperon mod: changes cytosolic chaperonin activity; purified chaperonin ATPase assay, HTRF ADP detection, 30 min; activity change, % (test concentration not listed), hits read low; 360,000 tested, 0.3% active; AID 651819; in the data active = activity change below about -30%
#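 Nucleotide hydrolysis assay: TRiC at 20–40 nM final (set by batch activity) with 10 uM ATP, 30 min at 37 °C, in presence of 76 uM compound. Detection by competitive ADP HTRF, 30 min ambient.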
# ALOX12 inh: inhibitors of human 12S-lipoxygenase ALOX12. 580,000 tested, 1.1% active. purified 12hLO, xylenol orange hydroperoxide absorbance. Potency, µM (doses to about 108 µM), actives largely listed as inhibitors. P18054
# Target sequence (P18054 whole entry, looked up): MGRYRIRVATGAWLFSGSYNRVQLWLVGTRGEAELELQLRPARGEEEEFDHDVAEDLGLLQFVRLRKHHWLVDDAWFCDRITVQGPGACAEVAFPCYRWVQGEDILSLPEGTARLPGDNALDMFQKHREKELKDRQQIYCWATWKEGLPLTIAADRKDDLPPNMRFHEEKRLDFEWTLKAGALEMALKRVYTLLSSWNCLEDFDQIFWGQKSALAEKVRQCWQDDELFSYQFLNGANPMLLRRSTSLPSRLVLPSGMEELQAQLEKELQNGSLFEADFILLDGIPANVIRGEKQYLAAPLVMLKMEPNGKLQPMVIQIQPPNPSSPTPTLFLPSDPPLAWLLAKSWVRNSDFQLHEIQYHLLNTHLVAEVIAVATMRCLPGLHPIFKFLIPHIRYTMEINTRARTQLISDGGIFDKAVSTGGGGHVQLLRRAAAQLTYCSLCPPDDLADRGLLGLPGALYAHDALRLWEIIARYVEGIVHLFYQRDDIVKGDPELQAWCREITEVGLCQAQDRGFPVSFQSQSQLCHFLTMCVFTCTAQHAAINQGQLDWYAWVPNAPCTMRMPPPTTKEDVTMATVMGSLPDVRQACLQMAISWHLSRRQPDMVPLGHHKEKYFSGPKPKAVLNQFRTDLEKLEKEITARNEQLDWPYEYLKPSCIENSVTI
#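 Purified human 12hLO (150 nM final) in 25 mM Hepes, 0.01% Triton X-100, pH 7.0 was preincubated 15 min at room temperature with compound. Then 40 uM arachidonic acid was added, 30 min. Hydroperoxide was read by Fe-XO absorbance ratio 573/405 nm.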
# ASM inhibitor: inhibitors of human secretory acid sphingomyelinase; P17405; placental ASM, HMU-PC fluorogenic substrate, 60 min; Potency, µM (series often up to 57.5 µM), actives largely listed as inhibitors; 340,000 tested, 0.006% active; AID 504937
#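 Steps: dispense placental human ASM, pin compound, wait 10 min at room temperature, add HMU-PC0 substrate at 9 uM final, incubate 60 min at 37 °C, add stop solution raising pH to 10, read fluorescence.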
# MmCpn inh: blocks the Methanococcus maripaludis chaperonin Mm-Cpn. purified Mm-Cpn ATPase, ADP Transcreener TR-FRET. Potency, µM (doses to about 76.9 µM), usual class: inhibitors. 330,000 tested, 0.031% active; also: nearly all actives have a fitted effect of over 80% in size
#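 Purified archaeal Mm-CPN (25nM final) preincubated 10 min at 37degC with compound, then 10uM ATP for 30 min at 37degC; ADP measured by HTRF Transcreener TR-FRET; buffer 30 mM TRIS pH 7.4, 100mM KCl, 5mM MgCl2, 1mM DTT.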
# PINK1 modulator: changes PINK1 expression | PINK1 immunofluorescence, high-content cytometry, 24 h | Potency, µM (doses to about 76.6 µM), usual class: activators | 410,000 tested, 0.2% active; active = well fitted activation curve with a large enough effect; inconclusive = small, poorly fitted or top-dose-only effect; cell line not stated here; also: nearly all actives have a fitted effect of over 65% in size
#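 Measures PINK1 amount and localization on or inside mitochondria by immunofluorescence. Stable cells get compounds at 5 concentrations for 24 hours before fixation and staining; CCCP controls included.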
# Numbers stand for hits; - = inactive; ? = inconclusive; . = not tested or not shown; ! = not active in a repeat. Unless noted, calls follow the shape of the dose curve; as a rule, active = well fitted curve in the direction sought with a large enough effect; inconclusive = small, poorly fitted or top-dose-only effect, or another doubt; inactive = no such curve, though single readings can be large; an effect the other way counts as inactive or inconclusive.
SMILES,p53 reactivation,CCT chaperon mod,ALOX12 inh,ASM inhibitor,MmCpn inh,PINK1 modulator
CCN(CC)c1ccc(/C=N/NS(=O)(=O)c2ccc(Cl)cc2)cc1,.,.,32µM,.,.,.
CCCCOc1cccc(C(=O)NC(=S)Nc2cccc(C(F)(F)F)c2)c1,-,-,32µM,-,-,-
CCOC(=S)N/C(=N\S(=O)(=O)c1ccccc1)c1ccccc1,-,-,?,-,-,-
COc1cc(/C=N/n2c(-c3ccccc3)n[nH]c2=S)cc(OC)c1OC,-,-,28µM,-,-,-
O=C(COc1ccccc1Cl)Nc1ccc2oc(-c3ccc(F)cc3)nc2c1,.,.,-,.,.,.
Cc1cc2c(cc1C)CSC(c1c(O)ccc3cc(Br)ccc13)SC2,.,.,0.79µM,.,.,.
N#CC1=C2SCN(Cc3ccco3)CN2C(=O)CC1c1c(F)cccc1Cl (configuration not stated),-,-,?,-,-,-
COc1ccccc1CN1CCN(C(=O)c2ccco2)CC1,-,-,?,-,-,-
CCCCOC(=O)C(C)OC(=O)CCC (configuration not stated),.,.,-,.,.,.
Cc1cccc(NC(=O)c2ccc3nccnc3c2)n1,-,-50,-,-,-,-
CCc1nnc(NS(=O)(=O)c2ccc(NC(=S)NC(=O)c3ccncc3)cc2)s1,-,-,?,-,-,-
COCCN(CCOC)Cc1cc(=O)oc2cc(C)c(Cl)cc12,.,-,45µM,.,.,-
CC(=O)c1ccc(Nc2nc(-c3sc(C)nc3C)cs2)cc1,.,-,-,.,.,-
O=C(Nc1ccc(NC(=O)c2cccs2)c(Cl)c1)c1ccco1,-,-,?,-,-,-
CN1CCN(CC2CNCCO2)CC1 (configuration not stated),.,.,-,.,.,.
Cc1ccc(S(=O)(=O)N2CCOCC2)cc1NC(=O)COC(=O)c1ccccc1C(F)(F)F,.,.,-,.,.,.
CCN(CC)c1ccc(C=Nc2ccc(Nc3ccccc3)cc2)cc1,.,.,20µM,.,.,.
COc1ccc(-c2nn(-c3ccccc3)cc2/C=N/NC(=S)NC(C)C)cc1OC,-,-,35µM,-,-,-
Cc1ccc(NC(=O)/C=C/c2cccs2)cc1,.,.,-,.,.,.
O=C(NC1(O)C(=O)c2ccccc2C1=O)c1ccccc1,-,-,32µM,-,-,-
Cc1cc2oc(=O)cc(CSc3nncn3C(C)C)c2cc1C(C)C,.,.,-,.,.,.
O=C(Sc1ccc(Cl)cc1)c1ccccn1,.,-,2.8µM,-,.,-
CCC(C)Sc1cccc(-c2nc3cc(C)ccn3c2NC2CCCCC2)c1 (configuration not stated),-,-,?,-,-,14µM
Cc1ccccc1CN1C(=O)C(C)Sc2ccc(-c3ccco3)cc21 (configuration not stated),.,-,16µM,.,.,-
Cc1c(C(=O)c2ccccc2)oc2ccc(NC(=O)c3ccncc3)cc12,.,.,-,.,.,.
SMILES,p53 reactivation,CCT chaperon mod,ALOX12 inh,ASM inhibitor,MmCpn inh,PINK1 modulator
COc1cccc(C(=O)/C(C#N)=C\c2ccccc2C(F)(F)F)c1,.,.,40µM,.,.,.
COc1cc(CN2C[C@@H](CO)[C@H](NC(=O)c3ccccc3)C2)ccc1F,.,.,-,.,.,.
Nc1cccc2[nH]ncc12,.,.,-,.,.,.
Cc1cccc(C)c1NC(=O)Cn1cc(S(=O)(=O)Cc2ccc(F)cc2)c2ccccc21,.,.,50µM,.,.,-
CCCc1cc2c(O)ccc(O)c2c(=O)o1,.,.,35µM,.,.,.
COc1ccc(OC(=O)c2ccc3nsnc3c2)cc1,-,-48,-,-,-,-
N#CCCC(C#N)Cn1nc(-c2ccc(F)cc2)c2ccccc2c1=O (configuration not stated),.,.,-,.,.,.
Cc1ccsc1/C=N/Nc1ccc(F)cc1F,-,-,40µM,-,-,?
COc1ccc2c(c1)N(C)/C(=C/c1cccc[n+]1C)S2,-,-,?,-,-,5µM
O=C(CNC(=O)c1ccccc1)NCCCSc1ccccc1,?,-,-,-,-,-
